Results: PubChem BioAssay (NCI)
Several values for one entry are separate records, joined by “and”; a condition that tells them apart may be missing. Equal entries are not always repeated. Compounds without any hit were thinned out: in the full panel of roughly 83,000, 20% have a hit.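 Note: values are percent growth. 100 is the growth of untreated cells, values between 100 and 0 indicate rising inhibition; between -100 and 0 indicates cell death.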 Activity calls are given as the source filed them. Rule for the calls: active = growth percent below 10; inactive = the rest.

Test system: HL-60(TB) leukemia
Assay: NCI-60 one-dose screen, 48 h (100 = growth as untreated, 0 = no growth, -100 = all killed)
Conditions: 10 µM unless noted

SMILES	growth
CCCNC(=S)N/N=C(\C)c1ccccn1	-8.41% (active)
Cc1ccc2[nH]c3ccccc3c2c1	99.7% (inactive)
CC(=O)OCC1OC(OC(C)=O)C(OC(C)=O)C(OC(C)=O)C1OC(C)=O (stereo unspecified)	120% (inactive) and 101% (inactive)
O=C(CCc1nnc(CN(c2ccccc2)c2ccccc2)o1)c1nc2ccccc2[nH]1	84.1% (inactive)
CCOC(=O)C(C#N)Cc1ccccc1 (stereo unspecified)	104% (inactive)
CCn1c(Sc2nnc(NC(=O)CCN3CCCC3)s2)nc2c1c(=O)n(C)c(=O)n2C	104% (inactive)
